# Data taken from PMC7862700, “An all-to-all approach to the identification of sequence-specific readers for epigenetic DNA modifications on cytosine”.
# Assays:
# Assay in all cases: DAPPL (digital affinity profiling via proximity ligation, sequencing); 10 mM Tris-HCl pH 7.5, 50 mM NaCl, 1 mM DTT, 4% glycerol, room temperature, 30 min; GST-TFs on glutathione beads, 16-mer random dsDNA library, 0.1% formaldehyde crosslink after washing; high values mean tight binding
# FEV = molecular target: T1, FEV (Homo sapiens, UniProt Q99581 1-238); conditions: protein: recombinant; tags: N-terminal GST; dsDNA, one strand shown
# T1 sequence: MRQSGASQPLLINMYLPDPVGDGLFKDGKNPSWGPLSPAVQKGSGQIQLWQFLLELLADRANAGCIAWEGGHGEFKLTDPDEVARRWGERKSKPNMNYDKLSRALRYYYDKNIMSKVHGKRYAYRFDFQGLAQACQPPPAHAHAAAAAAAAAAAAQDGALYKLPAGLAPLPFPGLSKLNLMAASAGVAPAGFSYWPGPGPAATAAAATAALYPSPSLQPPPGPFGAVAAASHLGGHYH
# Method in brief: (§1)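 Human transcription factors were made in yeast as GST fusions, captured on glutathione beads and barcoded with DNA. With a tag-only sample included, the pool was incubated with 200 nmole of a random double-stranded 16-mer DNA library in Tris/NaCl/DTT/glycerol buffer at room temperature for 30 min, then crosslinked with 0.1% formaldehyde after washing, ligated by proximity, amplified and sequenced. For binding signal, each hexamer's read frequency for a factor is divided by its frequency for the tag-only sample.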
# ETV5 = ETV5 (Homo sapiens, UniProt P41161 1-510); conditions: protein: recombinant; tags: N-terminal GST; dsDNA, one strand shown
# Method in brief: as §1
# HSF1 = HSF1 (Homo sapiens, UniProt Q00613 1-529); conditions: protein: recombinant; tags: N-terminal GST; chain copies: 3; dsDNA, one strand shown
# Method in brief: as §1
# SPIC = molecular target: T2, SPIC (Homo sapiens, UniProt Q8N5J4 1-248); conditions: protein: recombinant; tags: N-terminal GST; dsDNA, one strand shown
# T2 sequence: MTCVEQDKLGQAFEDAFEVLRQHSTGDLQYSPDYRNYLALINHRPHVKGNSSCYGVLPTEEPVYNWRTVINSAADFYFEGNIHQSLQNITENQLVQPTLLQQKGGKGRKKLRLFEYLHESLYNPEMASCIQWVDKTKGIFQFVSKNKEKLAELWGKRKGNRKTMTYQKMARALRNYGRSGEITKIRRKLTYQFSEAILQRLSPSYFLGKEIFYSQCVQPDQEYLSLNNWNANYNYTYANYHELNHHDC
# Method in brief: as §1
# ELF4 = ELF4 (Homo sapiens, UniProt Q99607 1-663); conditions: protein: recombinant; tags: N-terminal GST; dsDNA, one strand shown
# Method in brief: as §1
# ELK4 = molecular target: T3, ELK4 (Homo sapiens, UniProt P28324-2 1-405); conditions: protein: recombinant; tags: N-terminal GST; dsDNA, one strand shown
# T3 sequence: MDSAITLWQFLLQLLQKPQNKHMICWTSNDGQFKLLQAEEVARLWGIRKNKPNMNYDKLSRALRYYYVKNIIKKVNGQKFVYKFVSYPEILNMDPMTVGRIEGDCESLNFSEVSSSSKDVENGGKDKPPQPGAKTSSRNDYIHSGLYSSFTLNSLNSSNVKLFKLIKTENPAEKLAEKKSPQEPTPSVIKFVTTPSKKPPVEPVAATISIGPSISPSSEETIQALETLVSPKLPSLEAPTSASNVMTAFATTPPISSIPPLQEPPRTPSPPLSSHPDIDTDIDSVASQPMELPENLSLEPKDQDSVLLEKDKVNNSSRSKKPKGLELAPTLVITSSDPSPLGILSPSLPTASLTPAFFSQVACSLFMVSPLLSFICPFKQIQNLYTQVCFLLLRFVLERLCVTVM
# Method in brief: as §1
# ETV2 = molecular target: T4, ETV2 (Homo sapiens, UniProt O00321 1-342); conditions: protein: recombinant; tags: N-terminal GST; dsDNA, one strand shown
# T4 sequence: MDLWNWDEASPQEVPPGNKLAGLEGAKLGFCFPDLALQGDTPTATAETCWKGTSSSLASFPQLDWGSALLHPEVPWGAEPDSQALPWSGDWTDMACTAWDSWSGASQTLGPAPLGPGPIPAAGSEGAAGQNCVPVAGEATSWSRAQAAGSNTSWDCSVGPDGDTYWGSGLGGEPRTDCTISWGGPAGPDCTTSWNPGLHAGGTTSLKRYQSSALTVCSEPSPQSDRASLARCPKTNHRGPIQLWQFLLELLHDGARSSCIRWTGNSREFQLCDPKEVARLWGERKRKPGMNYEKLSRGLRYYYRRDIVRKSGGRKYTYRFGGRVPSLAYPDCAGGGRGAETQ
# Method in brief: as §1
# ELF3 = molecular target: T5, ELF3 (Homo sapiens, UniProt P78545 1-371); conditions: protein: recombinant; tags: N-terminal GST; dsDNA, one strand shown
# T5 sequence: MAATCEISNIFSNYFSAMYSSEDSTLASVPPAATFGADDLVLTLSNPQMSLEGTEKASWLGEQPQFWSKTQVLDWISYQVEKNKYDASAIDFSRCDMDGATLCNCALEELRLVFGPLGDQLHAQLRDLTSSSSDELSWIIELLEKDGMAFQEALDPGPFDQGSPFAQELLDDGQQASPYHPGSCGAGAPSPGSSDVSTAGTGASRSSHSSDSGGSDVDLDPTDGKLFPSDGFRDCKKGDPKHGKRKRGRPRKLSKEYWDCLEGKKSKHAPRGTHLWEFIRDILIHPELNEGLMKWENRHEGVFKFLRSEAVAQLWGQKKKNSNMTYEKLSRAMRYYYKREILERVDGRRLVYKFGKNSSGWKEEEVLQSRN
# Method in brief: as §1
# CRX = CRX (Homo sapiens, UniProt O43186 1-299); conditions: protein: recombinant; tags: N-terminal GST; dsDNA, one strand shown
# Method in brief: as §1
# ETV1 = ETV1 (Homo sapiens, UniProt P50549 1-477); conditions: protein: recombinant; tags: N-terminal GST; dsDNA, one strand shown
# Method in brief: as §1
# ERF = molecular target: T6, ERF (Homo sapiens, UniProt P50548 1-548); conditions: protein: recombinant; tags: N-terminal GST; dsDNA, one strand shown
# T6 sequence: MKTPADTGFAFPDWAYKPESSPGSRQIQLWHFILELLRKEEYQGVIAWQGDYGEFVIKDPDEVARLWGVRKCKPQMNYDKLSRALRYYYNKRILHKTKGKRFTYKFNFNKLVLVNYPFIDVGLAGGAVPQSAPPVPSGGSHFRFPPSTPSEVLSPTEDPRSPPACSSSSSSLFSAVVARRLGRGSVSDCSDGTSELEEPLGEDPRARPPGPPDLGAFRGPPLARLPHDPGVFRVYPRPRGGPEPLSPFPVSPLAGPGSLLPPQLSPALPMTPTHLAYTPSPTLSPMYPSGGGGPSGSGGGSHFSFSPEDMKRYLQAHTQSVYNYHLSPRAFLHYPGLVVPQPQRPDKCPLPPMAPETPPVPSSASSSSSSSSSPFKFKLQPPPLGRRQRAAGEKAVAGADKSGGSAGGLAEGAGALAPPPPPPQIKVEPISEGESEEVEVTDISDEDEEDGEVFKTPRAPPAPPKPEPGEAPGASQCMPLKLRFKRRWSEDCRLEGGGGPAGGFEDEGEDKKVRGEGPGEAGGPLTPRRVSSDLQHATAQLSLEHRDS
# Method in brief: as §1
# ETV3L = molecular target: T7, ETV3L (Homo sapiens, UniProt Q6ZN32 1-361); conditions: protein: recombinant; tags: N-terminal GST; dsDNA, one strand shown
# T7 sequence: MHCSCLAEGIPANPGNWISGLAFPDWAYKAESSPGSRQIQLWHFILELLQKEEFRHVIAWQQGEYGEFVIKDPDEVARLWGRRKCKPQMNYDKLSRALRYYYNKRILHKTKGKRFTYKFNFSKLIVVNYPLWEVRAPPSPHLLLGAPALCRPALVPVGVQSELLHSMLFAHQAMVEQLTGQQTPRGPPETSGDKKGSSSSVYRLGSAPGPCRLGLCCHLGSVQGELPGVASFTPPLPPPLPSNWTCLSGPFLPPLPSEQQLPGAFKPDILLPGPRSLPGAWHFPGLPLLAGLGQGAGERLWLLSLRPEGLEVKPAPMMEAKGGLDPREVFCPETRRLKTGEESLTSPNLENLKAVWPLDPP
# Method in brief: as §1
# ETS2 = molecular target: T8, ETS2 (Homo sapiens, UniProt P15036 1-469); conditions: protein: recombinant; tags: N-terminal GST; dsDNA, one strand shown
# T8 sequence: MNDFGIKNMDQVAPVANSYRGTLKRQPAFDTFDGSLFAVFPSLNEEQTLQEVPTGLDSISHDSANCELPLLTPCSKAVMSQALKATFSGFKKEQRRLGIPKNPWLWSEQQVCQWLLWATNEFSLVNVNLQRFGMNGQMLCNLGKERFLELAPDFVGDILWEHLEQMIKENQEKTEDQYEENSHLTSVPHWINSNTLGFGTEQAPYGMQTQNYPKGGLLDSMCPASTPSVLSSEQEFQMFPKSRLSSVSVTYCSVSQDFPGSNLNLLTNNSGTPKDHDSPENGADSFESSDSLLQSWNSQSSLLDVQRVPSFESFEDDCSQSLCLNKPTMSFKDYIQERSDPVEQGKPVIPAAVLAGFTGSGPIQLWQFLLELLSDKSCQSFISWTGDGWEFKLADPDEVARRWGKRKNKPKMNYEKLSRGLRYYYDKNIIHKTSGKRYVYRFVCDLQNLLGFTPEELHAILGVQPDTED
# Method in brief: as §1
# SPDEF = molecular target: T9, SPDEF (Homo sapiens, UniProt O95238 1-335); conditions: protein: recombinant; tags: N-terminal GST; dsDNA, one strand shown
# T9 sequence: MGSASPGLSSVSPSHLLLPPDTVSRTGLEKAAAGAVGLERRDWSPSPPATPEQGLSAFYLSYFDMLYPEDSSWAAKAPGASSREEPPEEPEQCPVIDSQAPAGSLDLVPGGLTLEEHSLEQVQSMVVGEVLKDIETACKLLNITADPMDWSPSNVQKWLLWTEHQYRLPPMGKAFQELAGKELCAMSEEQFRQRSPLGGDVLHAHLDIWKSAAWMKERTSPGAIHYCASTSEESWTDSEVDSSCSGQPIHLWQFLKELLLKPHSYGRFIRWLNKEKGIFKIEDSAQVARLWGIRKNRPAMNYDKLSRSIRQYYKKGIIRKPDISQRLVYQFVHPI
# Method in brief: as §1
# ETV7 = molecular target: T10, ETV7 (Homo sapiens, UniProt Q9Y603 1-341); conditions: protein: recombinant; tags: N-terminal GST; dsDNA, one strand shown
# T10 sequence: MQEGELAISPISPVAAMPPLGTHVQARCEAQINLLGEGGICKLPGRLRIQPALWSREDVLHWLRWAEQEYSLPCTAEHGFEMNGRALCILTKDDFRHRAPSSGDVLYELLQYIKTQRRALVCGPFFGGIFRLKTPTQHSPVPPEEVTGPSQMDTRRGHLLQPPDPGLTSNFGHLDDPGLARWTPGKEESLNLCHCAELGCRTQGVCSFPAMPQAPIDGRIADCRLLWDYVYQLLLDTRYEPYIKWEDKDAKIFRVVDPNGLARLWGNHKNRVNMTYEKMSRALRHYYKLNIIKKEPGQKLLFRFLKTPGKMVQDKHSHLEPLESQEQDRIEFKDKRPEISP
# Method in brief: as §1
# ELF5 = molecular target: T11, ELF5 (Homo sapiens, UniProt Q9UKW6-2 1-255); conditions: protein: recombinant; tags: N-terminal GST; dsDNA, one strand shown
# T11 sequence: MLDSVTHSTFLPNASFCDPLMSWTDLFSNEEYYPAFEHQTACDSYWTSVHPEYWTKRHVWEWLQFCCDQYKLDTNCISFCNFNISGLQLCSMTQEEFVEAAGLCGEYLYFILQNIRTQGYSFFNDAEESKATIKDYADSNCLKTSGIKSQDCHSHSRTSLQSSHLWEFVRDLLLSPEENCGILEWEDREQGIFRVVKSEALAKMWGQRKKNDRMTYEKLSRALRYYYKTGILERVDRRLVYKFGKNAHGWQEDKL
# Method in brief: as §1
# ETV3 = molecular target: T12, ETV3 (Homo sapiens, UniProt P41162-2 1-143); conditions: protein: recombinant; tags: N-terminal GST; dsDNA, one strand shown
# T12 sequence: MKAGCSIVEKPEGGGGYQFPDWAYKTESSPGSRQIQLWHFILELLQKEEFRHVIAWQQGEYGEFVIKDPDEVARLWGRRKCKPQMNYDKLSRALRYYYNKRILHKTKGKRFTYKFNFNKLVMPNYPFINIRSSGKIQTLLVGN
# Method in brief: as §1
# ETV6 = ETV6 (Homo sapiens, UniProt P41212 1-452); conditions: protein: recombinant; tags: N-terminal GST; dsDNA, one strand shown
# Method in brief: as §1
# Chain of CRX (O43186 whole entry): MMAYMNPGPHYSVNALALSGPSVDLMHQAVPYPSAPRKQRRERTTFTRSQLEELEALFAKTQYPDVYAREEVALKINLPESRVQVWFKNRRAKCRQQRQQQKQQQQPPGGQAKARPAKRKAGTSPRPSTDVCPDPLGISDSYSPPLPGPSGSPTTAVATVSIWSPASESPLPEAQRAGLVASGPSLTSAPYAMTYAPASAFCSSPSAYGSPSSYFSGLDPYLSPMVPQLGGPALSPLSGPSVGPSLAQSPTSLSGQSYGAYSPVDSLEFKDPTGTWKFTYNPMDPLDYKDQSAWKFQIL
# Chain of ELF4 (Q99607 whole entry): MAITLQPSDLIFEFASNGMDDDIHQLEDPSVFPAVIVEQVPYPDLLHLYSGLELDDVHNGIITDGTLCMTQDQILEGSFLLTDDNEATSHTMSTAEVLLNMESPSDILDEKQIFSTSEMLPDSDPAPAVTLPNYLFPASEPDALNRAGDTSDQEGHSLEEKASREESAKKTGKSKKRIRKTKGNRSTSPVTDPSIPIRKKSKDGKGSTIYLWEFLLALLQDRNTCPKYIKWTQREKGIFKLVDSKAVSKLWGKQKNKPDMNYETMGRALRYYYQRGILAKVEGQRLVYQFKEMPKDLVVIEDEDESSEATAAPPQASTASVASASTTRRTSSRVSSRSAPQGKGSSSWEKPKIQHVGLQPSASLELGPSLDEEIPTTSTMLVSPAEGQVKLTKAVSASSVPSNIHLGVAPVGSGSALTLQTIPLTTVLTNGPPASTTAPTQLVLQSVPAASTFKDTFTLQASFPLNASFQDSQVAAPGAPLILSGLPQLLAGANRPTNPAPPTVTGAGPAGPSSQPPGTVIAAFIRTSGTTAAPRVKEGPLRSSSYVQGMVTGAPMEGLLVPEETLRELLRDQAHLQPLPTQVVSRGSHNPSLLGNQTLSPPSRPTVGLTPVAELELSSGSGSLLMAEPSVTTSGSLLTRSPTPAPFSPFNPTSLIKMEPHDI
# Chain of HSF1 (Q00613 whole entry): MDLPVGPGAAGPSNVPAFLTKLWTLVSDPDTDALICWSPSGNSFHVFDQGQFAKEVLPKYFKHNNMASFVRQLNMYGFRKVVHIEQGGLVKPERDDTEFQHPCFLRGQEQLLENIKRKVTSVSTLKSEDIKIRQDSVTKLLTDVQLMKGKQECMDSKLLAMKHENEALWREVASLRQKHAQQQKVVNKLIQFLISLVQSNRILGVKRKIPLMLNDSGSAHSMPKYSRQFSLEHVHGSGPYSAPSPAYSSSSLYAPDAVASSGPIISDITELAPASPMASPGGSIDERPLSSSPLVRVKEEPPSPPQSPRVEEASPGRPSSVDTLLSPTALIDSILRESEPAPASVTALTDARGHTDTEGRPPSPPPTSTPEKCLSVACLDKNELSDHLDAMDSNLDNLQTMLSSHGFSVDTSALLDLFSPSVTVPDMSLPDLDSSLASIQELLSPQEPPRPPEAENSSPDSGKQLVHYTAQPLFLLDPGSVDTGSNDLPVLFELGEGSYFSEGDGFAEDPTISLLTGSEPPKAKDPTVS
# Chain of ETV5 (P41161 whole entry): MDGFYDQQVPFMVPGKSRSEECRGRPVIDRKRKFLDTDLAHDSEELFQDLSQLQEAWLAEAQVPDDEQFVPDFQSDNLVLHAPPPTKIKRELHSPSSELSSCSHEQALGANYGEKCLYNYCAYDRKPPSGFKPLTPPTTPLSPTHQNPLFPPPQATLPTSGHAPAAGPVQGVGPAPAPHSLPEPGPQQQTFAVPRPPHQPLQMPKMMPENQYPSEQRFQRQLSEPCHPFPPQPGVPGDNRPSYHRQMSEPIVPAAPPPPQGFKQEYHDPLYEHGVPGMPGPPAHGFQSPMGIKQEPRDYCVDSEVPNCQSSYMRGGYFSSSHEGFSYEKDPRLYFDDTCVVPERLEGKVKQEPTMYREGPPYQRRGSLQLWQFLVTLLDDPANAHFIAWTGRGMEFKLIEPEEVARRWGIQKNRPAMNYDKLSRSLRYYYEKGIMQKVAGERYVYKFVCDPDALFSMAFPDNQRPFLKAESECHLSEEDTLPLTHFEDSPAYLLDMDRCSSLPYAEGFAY
# Chain of ETV1 (P50549 whole entry): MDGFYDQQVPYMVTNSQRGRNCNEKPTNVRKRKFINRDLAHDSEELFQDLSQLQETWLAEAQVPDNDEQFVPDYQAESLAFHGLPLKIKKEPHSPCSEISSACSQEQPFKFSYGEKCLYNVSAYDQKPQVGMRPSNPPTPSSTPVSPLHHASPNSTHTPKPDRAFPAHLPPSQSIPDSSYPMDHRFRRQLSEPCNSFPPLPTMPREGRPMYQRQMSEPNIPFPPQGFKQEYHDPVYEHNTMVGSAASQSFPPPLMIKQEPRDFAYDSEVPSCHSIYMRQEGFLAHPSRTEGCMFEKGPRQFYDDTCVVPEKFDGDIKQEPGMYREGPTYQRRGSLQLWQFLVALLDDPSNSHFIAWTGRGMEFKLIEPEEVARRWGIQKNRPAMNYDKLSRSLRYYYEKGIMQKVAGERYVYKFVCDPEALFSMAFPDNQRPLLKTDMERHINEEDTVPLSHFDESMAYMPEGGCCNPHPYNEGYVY
# Chain of ETV6 (P41212 whole entry): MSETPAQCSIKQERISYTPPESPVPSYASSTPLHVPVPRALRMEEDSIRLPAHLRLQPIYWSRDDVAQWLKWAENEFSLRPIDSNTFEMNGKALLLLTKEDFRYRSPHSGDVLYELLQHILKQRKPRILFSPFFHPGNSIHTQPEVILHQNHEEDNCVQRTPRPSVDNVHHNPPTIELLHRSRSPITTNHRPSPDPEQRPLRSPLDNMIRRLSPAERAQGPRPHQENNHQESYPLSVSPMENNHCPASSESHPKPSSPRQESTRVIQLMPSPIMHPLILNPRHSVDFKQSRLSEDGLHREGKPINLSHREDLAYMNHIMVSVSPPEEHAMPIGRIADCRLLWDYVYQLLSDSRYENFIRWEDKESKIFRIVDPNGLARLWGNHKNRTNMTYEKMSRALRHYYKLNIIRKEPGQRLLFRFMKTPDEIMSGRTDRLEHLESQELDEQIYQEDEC
sequence,measurement,setting,value
AAGGAT,binding signal,FEV,"1.1 fold enrichment (6-mer frequency, TF over GST control)"
same,binding signal,ETV5,"1.17 fold enrichment (6-mer frequency, TF over GST control)"
same,binding signal,HSF1,"1.5 fold enrichment (6-mer frequency, TF over GST control)"
same,binding signal,SPIC,"1.09 fold enrichment (6-mer frequency, TF over GST control)"
same,binding signal,ELF4,"1.13 fold enrichment (6-mer frequency, TF over GST control)"
same,binding signal,ELK4,"1.08 fold enrichment (6-mer frequency, TF over GST control)"
same,binding signal,ETV2,"1.24 fold enrichment (6-mer frequency, TF over GST control)"
same,binding signal,ELF3,"1.13 fold enrichment (6-mer frequency, TF over GST control)"
same,binding signal,CRX,"1.97 fold enrichment (6-mer frequency, TF over GST control)"
same,binding signal,ETV1,"1.12 fold enrichment (6-mer frequency, TF over GST control)"
same,binding signal,ERF,"1.12 fold enrichment (6-mer frequency, TF over GST control)"
same,binding signal,ETV3L,"1.21 fold enrichment (6-mer frequency, TF over GST control)"
same,binding signal,ETS2,"1.14 fold enrichment (6-mer frequency, TF over GST control)"
same,binding signal,SPDEF,"1.37 fold enrichment (6-mer frequency, TF over GST control)"
same,binding signal,ETV7,"1.05 fold enrichment (6-mer frequency, TF over GST control)"
same,binding signal,ELF5,"1.43 fold enrichment (6-mer frequency, TF over GST control)"
same,binding signal,ETV3,"1.24 fold enrichment (6-mer frequency, TF over GST control)"
same,binding signal,ETV6,"1.21 fold enrichment (6-mer frequency, TF over GST control)"
